Dicer processing – blocks human Dicer maturation of pre-miR-21. AID 1347074. cat-ELCCA pre-miR-21 Dicer processing, chemiluminescence; hits give high values. actives 6% (n = 47,000). Q9UPY3. z-score at 25 µM; in the data active means z-score above about 3, passing the limit was not always enough;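 further: plate controls were vehicle for no effect and no enzyme for full effect; higher signal means more uncleaved substrate so more Dicer inhibition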
* = called active by the depositor. The sample as a whole holds a higher share of hits than the screen did.

CC(=O)Nc1ccc(NC(=O)CSCC(=O)O)cc1 was read as Dicer processing -1.1.
For N#CCCN(Cc1cccs1)S(=O)(=O)c1cccs1 the results were Dicer processing 1.2.
O=C1c2cccc3cccc(c23)C(=O)N1Nc1ccccc1 was read as Dicer processing 0.66.
Screening Cn1c(SCC(O)c2ccc(F)cc2)nnc1-c1ccc2ccccc2c1 (stereo unspecified) returned Dicer processing -0.89.
`O=S(=O)(c1ccccc1)n1nccc1C(c1ccccc1)c1ccccc1` gave Dicer processing 1.4.
For CCOc1cccc(C(c2c[nH]c3ccccc23)c2c[nH]c3ccccc23)c1OC the results were Dicer processing 4*.
C/C(=N\Nc1c(Cl)cc(Cl)cc1Cl)c1cc(F)ccc1O was read as Dicer processing 2.1.
C=CCNC(=S)Nc1sc2c(c1C(=O)OCC)CCN(C(=O)OCC)C2 was read as Dicer processing -3.5.
Screening O=C(O)CNS(=O)(=O)c1ccc2[nH]c(=O)[nH]c2c1 returned Dicer processing 0.48.
`CCC1CCCCN1Cc1c(C)[nH]c2c(C)c(C)ccc2c1=O` (stereo unspecified) gave Dicer processing -0.13.
For CCSc1nnc2c(n1)OC(c1ccc(O)cc1)Nc1ccccc1-2 (stereo unspecified) the results were Dicer processing -0.74.
For O=S(=O)(Nc1cccc(-c2cn3ccccc3n2)c1)c1ccc(F)cc1 the results were Dicer processing 1.9.
CC1=C(C(N)=O)C(c2ccccc2Cl)n2nnnc2N1 (stereo unspecified) was read as Dicer processing 2.9.
Cc1ccc(C2SCCN2S(C)(=O)=O)cc1 (stereo unspecified) was read as Dicer processing -0.49.
Screening Cc1ccc(Cl)cc1N1C(=O)CCC(C)(C)C1=O returned Dicer processing 3.3*.
For O=C(NNC(=S)NCCc1ccccc1)c1ccncc1 the results were Dicer processing -0.08.
CC(C)(C)C1CCc2nc(N)c3c(=O)oc4ccccc4c3c2C1 (stereo unspecified) was read as Dicer processing 5*.
O=C(CSc1nc2ccccc2nc1N1CCOCC1)NC1CC1 was read as Dicer processing 2.5.
`COc1ccccc1C1CCN(c2ccc(C3OCCO3)cc2[N+](=O)[O-])CC1` gave Dicer processing -0.9.
For O=C1/C(=C/c2ccc3c(c2)OCO3)CCCc2ccccc21 the results were Dicer processing -1.7.
CSC1=C(C(=O)c2ccccc2)CC(CC(=O)O)C(=O)N1c1ccccc1 (stereo unspecified) was read as Dicer processing -0.86.
CC(=O)C(C)(C)OC(=O)NCCc1ccc(Cl)cc1 was read as Dicer processing 7.2*.
`NC(=O)CSc1nnc2n(Cc3ccccc3)c(=O)c3c(n12)-c1ccccc1CC31CCCCC1` gave Dicer processing 3.
`CSc1nc(-c2ccccc2)nc(Sc2cccc(C(F)(F)F)c2)c1C#N` gave Dicer processing 26*.
`C=CCSc1nc2ccccc2c(=O)n1CC(=C)C` gave Dicer processing -0.33.
Screening C=CCn1c2ccccc2c2nnc(SCC(=O)Nc3ncc([N+](=O)[O-])s3)nc21 returned Dicer processing 0.77.
O=C(CSc1ssc(=S)c1-c1ccccc1)c1cccc([N+](=O)[O-])c1 was read as Dicer processing -0.48.
COc1ccc(Oc2c(C(F)(F)F)oc3cc(OC(C)C(=O)OC(C)C)ccc3c2=O)cc1 (stereo unspecified) was read as Dicer processing -0.49.
CN(C)S(=O)(=O)N(C)Cc1ccccc1 was read as Dicer processing 0.51.
`Cn1ccnc1SCC(=O)c1ccc(Cl)cc1` gave Dicer processing 0.03.
For CCOc1cc(C2Nc3c(C)cccc3-c3cc(C)nn32)ccc1O (stereo unspecified) the results were Dicer processing 3.6*.
Screening COc1ccc(OC)c(C2C(C(=O)OC(C)C)=C(C)NC3=C2C(=O)CCC3)c1 (stereo unspecified) returned Dicer processing -0.27.
For CCCOC(=O)C1=C(C)NC2=C(C(=O)CC(C)(C)C2)C1c1ccc(C(=O)OC)cc1 (stereo unspecified) the results were Dicer processing -0.76.
O=c1c(=O)n2c(nn1CN1CCCCC1)sc1ccccc12 was read as Dicer processing 4.1*.
`NN=C1c2cc(Br)ccc2-c2ccc(Br)cc21` gave Dicer processing 0.31.
COc1cc(/C=N/NC(=S)N/N=C/c2ccc(O)c(OC)c2)ccc1O was read as Dicer processing 3.9*.
Screening Cc1cc(=O)[nH]c(SCc2cn3c(C)cccc3n2)n1 returned Dicer processing 4.8*.
CSc1ssc(=Nc2cccc(C(F)(F)F)c2)c1-c1ccccc1 was read as Dicer processing 0.
`FC(F)(F)Oc1ccc(NCn2nnc3ccccc32)cc1` gave Dicer processing 3.6*.
`O=C(c1cccc(C(=O)N2CCc3ccccc32)c1)N1CCc2ccccc21` gave Dicer processing 0.2.
`CCOC(=O)/C(C#N)=C/Nc1ccc2c(c1)CCN2C(C)=O` gave Dicer processing 1.3.
`CCc1cc(C)cc(OCC(O)Cn2c[n+](C)c3ccccc32)c1` (stereo unspecified) gave Dicer processing -1.1.
For O=C(CSc1nnc2c(n1)[nH]c1ccccc12)Nc1nnc(-c2ccccc2)s1 the results were Dicer processing -0.6.
`CCOC(=O)CSC(=S)Nc1ccc(C)cc1C` gave Dicer processing 0.37.
Cc1cc(C)nc(Nc2nc3ccccc3[nH]2)n1 was read as Dicer processing 3.7*.
CC1CN(CCO)Cc2ccc(Cl)cc21 (stereo unspecified) was read as Dicer processing 3.2*.
For N#C/C(=C\N1CCN(C(c2ccccc2)c2ccccc2)CC1)S(=O)(=O)c1ccccc1 the results were Dicer processing -1.9.
For O=C(NCc1ccc(Cl)cc1)c1nn2c(C(F)(F)F)cc(-c3ccco3)nc2c1Cl the results were Dicer processing 4.2*.
`CC(C)c1nnc(NC(=O)C2c3ccccc3Oc3ccccc32)s1` gave Dicer processing 0.88.
Screening CN=C(Nc1cc(C)c(C)cc1C)SC returned Dicer processing -0.54.
`CCOCCOC(=O)C1=C(C)NC2=C(C(=O)CCC2)C1c1cccc(F)c1` (stereo unspecified) gave Dicer processing -0.59.
`O=C(Nc1ccc2ccccc2n1)c1ccc2c(c1)OCC2` gave Dicer processing -0.55.
Screening O=C(O)c1cc2cc(Cl)cc(Br)c2oc1=O returned Dicer processing -0.55.
Screening Cc1nc(NCC(C)C)c2sc3nc4c(cc3c2n1)COC(C)(C)C4 returned Dicer processing 0.49.
Screening O=C(NC(=O)N1CCCCC1)c1csnn1 returned Dicer processing -0.86.
Cc1cc(Br)c(N2C(=O)CCC2=O)c(Br)c1 was read as Dicer processing -0.57.
`Cc1ccc(C(=O)CC2(O)C(=O)N(CCc3ccccc3)c3ccc(Br)cc32)o1` (stereo unspecified) gave Dicer processing 2.5.
Screening C(=C\c1nc2ccccc2o1)/c1ccccc1 returned Dicer processing -0.71.
`CC1=C(C(=O)Nc2nc3ccccc3s2)C(c2cccc(Br)c2)C2=C(CCCC2=O)N1` (stereo unspecified) gave Dicer processing 3.2*.
For CC(C)OC(=O)C(C)Oc1ccc2c(=O)c(Oc3ccccc3Br)coc2c1 (stereo unspecified) the results were Dicer processing -0.2.
For Cc1ccc(S(=O)(=O)NNC(=S)Nc2ccc(Br)c(C)c2)cc1 the results were Dicer processing 2.6.
For CCCCCn1c(SCC(=O)Nc2ccc(C(C)C)cc2)n[nH]c1=O the results were Dicer processing 1.7.
`Nc1ncc(C(=O)Nc2ccccc2F)c(C(F)(F)F)n1` gave Dicer processing 0.68.
For CC(C)SC(=NC#N)S/C=C/C(=O)c1ccc(Cl)cc1 the results were Dicer processing -2.1.
O=C(NNC(=O)c1cnn(-c2ccccc2)n1)c1ccc(Cl)c(Cl)c1 was read as Dicer processing 1.3.

Assay outcomes as filed in PubChem.
